A selection: hits, their analogues and other compounds. The true share with any hit is near 0.25%.
Bim-Bcl-2: inhibitors of Bim-Bcl-2 interaction, human | AID 950 | actives 0.06% (n = 190,000) | inhibition, % at 10 µM | P10415 | Bead-based flow cytometry, Bim peptide-Bcl-2 binding; in the data active = inhibition above about 40%
Furin inhibitor: human furin inhibition; purified furin, fluorogenic substrate cleavage; actives 0.061% (n = 220,000); inhibition, % at 20 µM or 30 µM; P09958; in the data active = inhibition above about 25%
Bcl-W Bim block: disrupts Bim peptide binding to human Bcl-W | Q92843 | bead-based flow cytometry | inhibition, % at 10 µM | actives 0.02% (n = 190,000) | AID 952;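 note: higher means less fluorescent Bim peptide bound to Bcl-W beads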
Bcl-XL Bim block: inhibitors of Bim-Bcl-XL interaction, human; Q07817; Bim peptide-Bcl-XL binding, bead flow cytometry, fluorescence; inhibition, % at 10 µM; actives 0.04% (n = 190,000)
Target sequence (Q07817 whole entry, looked up): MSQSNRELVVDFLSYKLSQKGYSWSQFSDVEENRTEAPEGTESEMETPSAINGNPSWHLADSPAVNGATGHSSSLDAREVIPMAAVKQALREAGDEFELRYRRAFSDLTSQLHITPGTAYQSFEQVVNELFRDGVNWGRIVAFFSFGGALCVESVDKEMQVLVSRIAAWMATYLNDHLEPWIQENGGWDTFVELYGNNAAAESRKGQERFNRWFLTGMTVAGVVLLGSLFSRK
Bim-Bcl-B: human Bim-Bcl-B interaction inhibition; Q9HD36; bead-based flow cytometry, Bim peptide-Bcl-B binding; inhibition, % at 10 µM; actives 0.073% (n = 190,000)
Bim-Bfl-1: human Bim-Bfl-1 interaction inhibition; inhibition, % at 10 µM; Bead-based flow cytometry, Bim-Bfl-1 binding inhibition; AID 1008; Q16548; actives 0.12% (n = 190,000)
Target sequence (Q16548 whole entry, looked up): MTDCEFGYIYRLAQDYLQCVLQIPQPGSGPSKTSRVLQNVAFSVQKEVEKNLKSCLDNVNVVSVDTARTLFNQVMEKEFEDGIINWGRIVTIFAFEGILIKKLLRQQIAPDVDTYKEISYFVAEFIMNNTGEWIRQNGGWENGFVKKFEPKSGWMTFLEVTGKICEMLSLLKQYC
A number is an active result; – = inactive; · = no result given. Cut-off read from the data, not from the text of the source, unless noted: active = inhibition above about 40%.

SMILES	Bim-Bcl-2	Furin inhibitor	Bcl-W Bim block	Bcl-XL Bim block	Bim-Bcl-B	Bim-Bfl-1
O=C(OCc1cnc(Cl)s1)c1cccc(Cl)c1Cl	76.0	–	–	–	70.0	51.0
COc1cccc(NC(=O)CSc2nncn2N)c1	–	–	–	–	–	41.0
CCCCOc1ccc(-c2ncc([N+](=O)[O-])cn2)cc1	·	–	·	·	·	·
COC(=O)c1ccc(C2Nc3cccc4cccc(c34)N2)cc1	–	–	–	–	–	–
Oc1ccc(C2Nc3cccc4cccc(c34)N2)c(O)c1	–	–	–	–	–	–
CC1(C)C2CC=C(/C=N/NC(=S)NCCc3ccccc3)C1C2 (stereo not drawn)	–	–	–	–	–	–
O=C1CC(N2CCC(c3nc4ccccc4o3)CC2)C(=O)N1Cc1cccs1 (stereo not drawn)	–	26.6	–	–	–	–
CCOC(=O)C(C(=O)NCC1CCCO1)C1CCCCC1 (stereo not drawn)	–	28.0	–	–	–	–
CN1CCN(c2ccc(CNS(=O)(=O)c3ccc(Cl)cc3)cc2)CC1	·	–	·	·	·	·
COc1ccc(NC(=O)CSc2nncn2C)cc1OC	–	26.9	–	–	–	–
CN(C)S(=O)(=O)c1cccc(-c2nn(-c3ccccc3)cc2/C=C(\C#N)c2nc3ccccc3[nH]2)c1	–	–	–	–	–	–
c1ccc(CNc2nc(N3CCOCC3)nc(N3CCOCC3)n2)cc1	–	–	–	–	–	–
COc1cccc(NC(=O)CSc2nncn2-c2ccccn2)c1	–	–	–	–	–	–
COc1cc(C2Nc3cccc4cccc(c34)N2)cc(OC)c1O	–	–	42.0	–	–	57.0
COc1ccc(S(=O)(=O)NCCC(=O)NCc2ccc(F)cc2)cc1	–	28.9	–	–	–	–
CCc1nnc(NS(=O)(=O)c2ccc(N=CC3=C(O)CC(C)(C)CC3=O)cc2)s1	–	26.1	–	–	–	–
CNC(=S)N/N=C/C1=CCC2CC1C2(C)C (stereo not drawn)	69.0	–	–	–	65.0	52.0
CN1CCN(c2ccccc2NC(=O)c2cccc(OCc3ccccc3)c2)CC1	–	35.0	–	–	–	–
COc1cccc(NC(=S)N2CCn3cccc3C2c2cccnc2)c1 (stereo not drawn)	–	–	–	–	–	–
Clc1nc(NCc2cccnc2)nc(N2CCOCC2)n1	–	–	47.0	49.0	73.0	–
COc1ccc(/C=C2\SC(=O)NC2=S)cc1OC	53.0	–	–	–	–	–
Cc1cccc(NC(=S)N2CCn3cccc3C2c2cccnc2)c1 (stereo not drawn)	–	–	–	–	41.0	–
CCCCOc1ccc(-c2ncc(Cl)cn2)cc1	–	27.5	–	–	–	–
Fc1ccc(C2=Nc3cccc4cccc(c34)N2)cc1	–	–	–	–	–	49.0
Cc1ccc(C(=O)N/N=C2/NC(=O)CC(C(=O)Nc3ccccc3)S2)cc1 (stereo not drawn)	–	–	–	40.0	–	–
SMILES	Bim-Bcl-2	Furin inhibitor	Bcl-W Bim block	Bcl-XL Bim block	Bim-Bcl-B	Bim-Bfl-1
Cc1nnc(-n2ncc(C#N)c2N)c2nn(-c3ccccc3F)c(C)c12	·	–	·	·	·	·
CN1CCN(c2ccccc2NC(=O)c2ccc(OCc3ccccc3)cc2)CC1	–	–	–	–	–	–
O=C(CCn1c(=S)[nH]c2ccccc2c1=O)NCCc1ccc(Cl)cc1	–	–	–	–	–	–
CCOc1ccc(/C=C2\SC(=S)NC2=O)cc1OC	–	–	–	–	–	–
Cc1cc2n(c1)CCn1c(C)ccc1-2	–	–	–	–	40.0	–
CN(C)S(=O)(=O)N(CC(=O)Nc1ccccc1C(F)(F)F)c1ccccc1	86.0	–	–	–	·	·
CCCC1=[N+](CC)CCn2c(C)ccc21	–	–	–	–	–	–
COc1cc(C2Nc3cccc4cccc(c34)N2)ccc1OC(C)=O	–	–	–	–	–	43.0
CCCCOCCCNC(=O)c1ccc(OCC)cc1	–	–	–	–	–	–
CN(C)S(=O)(=O)c1cccc(-c2nn(-c3ccccc3)cc2/C=C2\SC(=S)NC2=O)c1	–	–	–	43.0	55.0	41.0
COc1ccc2cc(C(=O)Nc3ccc(S(N)(=O)=O)cc3)sc(=O)c2c1OC	–	–	–	–	–	–
O=C(OCc1cnc(Cl)s1)c1ccccc1Cl	–	–	–	–	–	–
COC(=O)C(C(=O)NCC1CCCO1)C1CCCCCC1 (stereo not drawn)	–	–	–	–	–	–
Cn1cnnc1SCC(=O)Nc1ccc2c(c1)CCC2	–	–	–	–	–	–

Source: PubChem
